The record followed here is PubChem BioAssay (Tox21).

Unmarked numbers belong to inactive results. Records with an inconclusive call do not appear. Active and inactive are the calls of the source. Unless noted, calls come from the whole dose curve; as a rule, active = well fitted curve in the direction sought with a large enough effect in the repeat runs; inconclusive = weak or mixed curves; inactive = no such curve, though single readings can be large; an effect the other way counts as inactive or inconclusive.

Test [1] deals with Progesterone receptor (Homo sapiens) (UniProt P06401). The test is described as follows: qHTS assay to identify small molecule agonists of the progesterone receptor (PR) signaling pathway (AID 1346784; calls by dose curve; note: % is set by controls: 0 for no effect and ±100 for the full control effect; nearly all actives have a fitted effect of over 30% in size). Summed up:
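Cells (PR-UAS-bla HEK 293T, GripTite) were plated in assay medium containing 2% charcoal-stripped FBS and incubated 6 hr. Test compounds in DMSO were added for 16 hr at 37C. FRET substrate was then loaded for 2 hr at room temperature before fluorescence reading.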

For test [2] the target is unchanged. The experiment in a line: qHTS assay to identify small molecule antagonists of the progesterone receptor (PR) signaling pathway (AID 1346795; active = well fitted inhibition curve with a large enough effect in the signal ratio in the repeat runs, not every such curve was filed as active; the % refers to the signal ratio; note: % is set by controls: 0 for no effect and ±100 for the full control effect). Summed up:
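Antagonist mode: compounds tested against 1 nM (final) promegestone stimulation in HEK293T cells expressing PR-UAS-bla reporter, 16 hr at 37C, 5% CO2; beta-lactamase activity detected via B/G FRET substrate after 2 hr at room temperature.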

Test [3] is described as follows: qHTS assay to identify small molecule antagonists of the progesterone receptor (PR) signaling pathway - cell viability counter screen (AID 1346798). Note: series mostly up to about 92 µM; % is set by controls: 0 for no effect and ±100 for the full control effect; nearly all actives have a fitted effect of over 50% in size. Put shortly:
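Counter screen for cytotoxicity: viability of PR-UAS-bla HEK293T cells was measured with CellTiter-Glo luminescence following 16 hr compound exposure in the presence of R5020.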
A general note: In qHTS, concentration-response curves come from the screen itself.

Test [4] in a line: qHTS assay to identify small molecule agonists of the progesterone receptor (PR) signaling pathway - cell viability counter screen (AID 1346799; calls by dose curve; note: % is set by controls: 0 for no effect and ±100 for the full control effect; nearly all actives have a fitted effect of over 45% in size). Put shortly:
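Cells (PR-UAS-bla HEK293T) are plated at 3,000/well in 2% charcoal-stripped FBS medium, rested 6 hr, dosed and incubated 16 hr at 37C. CellTiter-Glo is then added and luminescence measured after 30 min at room temperature.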

Test [5] can be described thus: qHTS assay to identify small molecule antagonists of the TGF-beta/Smad signaling pathway - cell viability counter screen (AID 1346824). Note: % is set by controls: 0 for no effect and ±100 for the full control effect; nearly all actives have a fitted effect of over 50% in size. Summed up:
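Cytotoxicity counter-screen run in the same wells as the beta-lactamase Smad reporter read: CellTiter-Glo luminescence after 30 min at room temperature. HEK 293T SBE-bla cells had 5 hr compound exposure at 37 C with TGF-beta1 (0.25 ng/mL stock).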

A short description of test [6]: qHTS assay to identify small molecule agonists of the TGF-beta/Smad signaling pathway - cell viability counter screen (AID 1346829). Note: top concentration of the series differs between compounds; % is set by controls: 0 for no effect and ±100 for the full control effect; nearly all actives have a fitted effect of over 45% in size. Summed up:
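SBE-bla HEK 293T cells plated overnight, compound exposure 5 hr at 37 C. Viability read in the same wells by CellTiter-Glo luminescence after 30 min at room temperature, following the beta-lactamase read.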

Test [7] in a line: qHTS assay to identify small molecule agonists of the TGF-beta/Smad signaling pathway (AID 1346859; active = well fitted activation curve with a large enough effect in the signal ratio in the repeat runs, not every such curve was filed as active; the % refers to the signal ratio; note: series mostly up to about 77 µM; % is set by controls: 0 for no effect and ±100 for the full control effect). Summed up: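 Reporter line: HEK 293T with stably integrated SBE-controlled beta-lactamase. Compound exposure lasts 5 hr at 37 C and 5% CO2; substrate loading follows for 2 hr at room temperature, with emission read at 460 and 530 nm.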
For test [8], the target named is Thyrotropin-releasing hormone receptor (Homo sapiens) (UniProt P34981). The test is described as follows: qHTS assay to identify small molecule agonists of the thyrotropin-releasing hormone receptor (TRHR) signaling pathway (AID 1346891; calls by dose curve;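 note: HEK293 cells expressing TRHR with calcium dye readout; series mostly up to about 58 µM; % is set by controls: 0 for no effect and ±100 for the full control effect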). Summed up:
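Cells: TRHR-Hek293, seeded and incubated 18 h. Dye loading: 2 h at 37 °C. Compound added from DMSO stock by pin tool. Read-out: kinetic calcium fluorescence over 3 min.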

Test [9] in a line: Human pregnane X receptor (PXR) small molecule agonists, qHTS cell viability counter screen (AID 1346977). Note: % is set by controls: 0 for no effect and ±100 for the full control effect; nearly all actives have a fitted effect of over 50% in size. Put shortly:
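Cytotoxicity counter screen run in the same wells as the PXR luciferase assay, using PXR-Luc HepG2 cells in charcoal-stripped serum medium. Viability: CellTiter-Fluor fluorescence after 24hr compound treatment.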

The nature of test [10]: Caspase-3/7 induction in HepG2 cells by small molecules, qHTS assay (AID 1346978). Note: % is set by controls: 0 for no effect and ±100 for the full control effect; nearly all actives have a fitted effect of over 15% in size. Put shortly:
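Caspase-3/7 induction was measured by Caspase-Glo 3/7 luminescence (30 min, room temperature) after a 17 hr compound exposure of wild-type HepG2 cells seeded at 2,000 per well and pre-incubated 5 hr.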

Test [11] is described as follows: Caspase-3/7 induction in CHO-K1 cells by small molecules, qHTS cell viability counter screen (AID 1346979). Note: % is set by controls: 0 for no effect and ±100 for the full control effect; nearly all actives have a fitted effect of over 35% in size. Summed up:
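Cytotoxicity counter screen run in parallel with the caspase-3/7 assay: CHO-K1 cells, 16hr compound treatment at 37C, then CellTiter-Fluor for 1hr before fluorescence reading.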

Test [12] is described as follows: Caspase-3/7 induction in CHO-K1 cells by small molecules, qHTS assay (AID 1346980). Note: % is set by controls: 0 for no effect and ±100 for the full control effect; nearly all actives have a fitted effect of over 15% in size. Summed up: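 Luminescent Caspase-Glo 3/7 read (30min, room temperature) quantified apoptosis induction. Cells were wild-type CHO-K1, treated with compound for 17hr at 37 C and 5% CO2.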
A short description of test [13]: Caspase-3/7 induction in HepG2 cells by small molecules, qHTS cell viability counter screen (AID 1346981). Note: series mostly up to about 92 µM; % is set by controls: 0 for no effect and ±100 for the full control effect; nearly all actives have a fitted effect of over 30% in size. Put shortly: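 HepG2, WT, 2,000 cells/well; 5 hr pre-incubation 37 C/5% CO2; compound pin-transferred from DMSO; 16 hr exposure; CellTiter-Fluor, 1 hr; fluorescence read.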
Test [14] addresses Nuclear receptor subfamily 1 group I member 2 (Homo sapiens) (UniProt O75469). The experiment in a line: Human pregnane X receptor (PXR) small molecule agonists, qHTS assay (AID 1346982). Note: % is set by controls: 0 for no effect and ±100 for the full control effect; nearly all actives have a fitted effect of over 35% in size. Summed up:
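Luciferase signal from ONE-Glo (30 min, room temperature) measured activation of hPXR-driven CYP3A4 reporter expression in PXR-Luc HepG2 cells treated with compounds for 24 hr at 37 C.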

The target of test [15] is Cytochrome P450 2D6 (Homo sapiens) (UniProt P10635). The experiment in a line: Cytochrome P450 Family 2 Subfamily D Member 6 (CYP2D6) small molecule antagonists: luciferase reporter qHTS assay (AID 1671196). Note: nearly all actives have a fitted effect of over 50% in size. Note: potency is the fitted concentration of half-maximal effect. Summed up: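 Read-out is luminescence from luciferin formed by CYP2D6 turnover of a proluciferin substrate, recorded as relative luminescence units. Reactions ran 1 h at room temperature after NADPH regeneration solution was added.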
In general terms: Reporter assays use an easily measured gene product as a stand-in for the process of interest.

The target of test [16] is Cytochrome P450 2C19 (Homo sapiens) (UniProt P33261). The experiment in a line: Cytochrome P450 Family 2 Subfamily C Member 19 (CYP2C19) small molecule antagonists: luciferase reporter qHTS assay (AID 1671197). Note: nearly all actives have a fitted effect of over 65% in size. Note: potency is the fitted concentration of half-maximal effect. Summed up:
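P450-Glo CYP2C19 system: enzyme-substrate mix with compound 10 min at room temperature, then NADPH regeneration solution, 1 h at 37C. Proluciferin-to-luciferin conversion detected by luminescence after 20 min with detection reagent; ketoconazole as positive control.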

For test [17], the target named is Nuclear receptor subfamily 1 group I member 2 (Rattus norvegicus) (UniProt Q9R1A7). The test is described as follows: Rat pregnane X receptor (rPXR) activation by small molecules, qHTS assay (AID 1346983). Note: % is set by controls: 0 for no effect and ±100 for the full control effect; nearly all actives have a fitted effect of over 20% in size. As to conditions: rPXR luciferase reporter cells, One-Glo luminescence, 24 h; hits give high values. Summed up:
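Luminescent readout (One-Glo luciferase, 30 min room temperature) followed 24 hr compound treatment at 37 C of rPXR cells plated 2,000 per well and preincubated 5hr; qHTS format with compounds delivered in DMSO.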

Test [18] has as its target Nuclear receptor subfamily 1 group I member 2 (Homo sapiens) (UniProt O75469). The experiment in a line: CYP3A4 induction through human pregnane X receptor (PXR) by small molecules, qHTS assay (AID 1346984). Note: % is set by controls: 0 for no effect and ±100 for the full control effect; nearly all actives have a fitted effect of over 40% in size. Summed up:
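Luminescence readout: luciferase signal after One-Glo (30 min, room temperature), following 3 h at 37C with 3uM final Luciferin-IPA P450 substrate. Cells were DPX-2 (HepG2, PXR/CYP3A4-luc co-transfected) dosed for 24 h.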

Test [19] shares this target. The experiment in a line: Human pregnane X receptor (PXR) activation by small molecules, qHTS assay (AID 1346985). Note: potency is the fitted concentration of half-maximal effect; nearly all actives have a fitted effect of over 40% in size. Summed up: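 DPX-2 cells (HepG2 co-transfected with a PXR response element and a CYP3A4-promoter luciferase construct) were seeded at 2,000 per well, rested 5 hr at 37C, then exposed to DMSO-dissolved compounds for 24 hr. Activation was read as luciferase luminescence.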

For test [20], the target named is Thyrotropin-releasing hormone receptor (Homo sapiens) (UniProt P34981). The test is described as follows: qHTS assay to identify small molecule antagonists of the thyrotropin-releasing hormone receptor (TRHR) signaling pathway (AID 1346877; active = well fitted inhibition curve with a large enough effect in the repeat runs, not every such curve was filed as active; note: series mostly up to about 51 µM; % is set by controls: 0 for no effect and ±100 for the full control effect). Put shortly:
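Intracellular calcium fluorescence, read kinetically every second over 3 min, reports TRH-evoked signalling in HEK293 cells carrying TRHR. Test compounds were added 5 min ahead of a 1 nM TRH challenge.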

Thyrotropin-releasing hormone receptor (Homo sapiens), sequence (P34981 whole entry, looked up): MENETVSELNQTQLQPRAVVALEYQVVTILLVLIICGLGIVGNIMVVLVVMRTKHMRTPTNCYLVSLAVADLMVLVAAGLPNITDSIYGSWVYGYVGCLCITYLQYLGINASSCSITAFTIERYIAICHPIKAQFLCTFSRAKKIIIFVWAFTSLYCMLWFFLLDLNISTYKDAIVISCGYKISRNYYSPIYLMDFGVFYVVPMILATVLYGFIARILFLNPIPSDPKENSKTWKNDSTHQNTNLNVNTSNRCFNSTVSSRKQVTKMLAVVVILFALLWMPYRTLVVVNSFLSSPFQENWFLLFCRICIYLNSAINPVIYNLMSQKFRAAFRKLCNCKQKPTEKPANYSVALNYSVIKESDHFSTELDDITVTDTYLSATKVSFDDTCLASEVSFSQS
Progesterone receptor (Homo sapiens), sequence (P06401 whole entry, looked up): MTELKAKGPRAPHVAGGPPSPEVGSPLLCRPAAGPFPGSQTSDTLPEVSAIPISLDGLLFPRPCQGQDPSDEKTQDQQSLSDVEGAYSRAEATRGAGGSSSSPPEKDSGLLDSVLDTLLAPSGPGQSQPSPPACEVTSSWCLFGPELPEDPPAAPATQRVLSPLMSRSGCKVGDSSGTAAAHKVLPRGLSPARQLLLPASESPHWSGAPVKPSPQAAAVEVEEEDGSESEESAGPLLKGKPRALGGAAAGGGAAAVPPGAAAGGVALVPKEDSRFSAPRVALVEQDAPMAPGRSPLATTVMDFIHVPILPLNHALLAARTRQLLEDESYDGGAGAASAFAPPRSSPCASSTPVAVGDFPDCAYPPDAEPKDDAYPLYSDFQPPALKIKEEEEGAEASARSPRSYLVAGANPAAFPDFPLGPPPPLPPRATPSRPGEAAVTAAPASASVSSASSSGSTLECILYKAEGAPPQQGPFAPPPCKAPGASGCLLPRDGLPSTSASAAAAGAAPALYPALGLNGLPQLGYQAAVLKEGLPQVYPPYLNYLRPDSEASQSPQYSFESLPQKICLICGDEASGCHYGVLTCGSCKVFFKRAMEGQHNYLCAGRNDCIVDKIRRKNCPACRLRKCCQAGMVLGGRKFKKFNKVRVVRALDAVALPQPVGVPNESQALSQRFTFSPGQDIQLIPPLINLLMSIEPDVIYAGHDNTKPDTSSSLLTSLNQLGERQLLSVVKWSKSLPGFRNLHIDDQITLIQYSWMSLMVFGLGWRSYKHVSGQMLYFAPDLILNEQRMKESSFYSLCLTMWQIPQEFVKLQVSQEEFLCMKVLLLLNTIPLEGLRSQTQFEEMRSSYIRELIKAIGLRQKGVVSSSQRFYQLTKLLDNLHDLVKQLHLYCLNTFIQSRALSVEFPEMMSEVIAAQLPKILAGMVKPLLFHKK
Cytochrome P450 2D6 (Homo sapiens), sequence (P10635 whole entry, looked up): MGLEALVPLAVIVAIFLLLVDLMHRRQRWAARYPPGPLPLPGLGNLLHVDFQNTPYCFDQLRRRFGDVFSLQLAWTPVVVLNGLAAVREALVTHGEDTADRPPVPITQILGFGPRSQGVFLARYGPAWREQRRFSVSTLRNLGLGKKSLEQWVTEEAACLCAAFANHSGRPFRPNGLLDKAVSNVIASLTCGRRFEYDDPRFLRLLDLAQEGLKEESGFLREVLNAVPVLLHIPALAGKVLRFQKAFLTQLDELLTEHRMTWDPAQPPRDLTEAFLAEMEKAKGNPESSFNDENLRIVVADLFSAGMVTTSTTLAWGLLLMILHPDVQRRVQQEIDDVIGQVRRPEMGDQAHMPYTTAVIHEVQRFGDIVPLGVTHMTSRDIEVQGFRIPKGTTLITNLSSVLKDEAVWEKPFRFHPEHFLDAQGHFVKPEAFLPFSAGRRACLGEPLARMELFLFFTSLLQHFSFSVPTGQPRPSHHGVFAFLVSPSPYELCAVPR
Nuclear receptor subfamily 1 group I member 2 (Homo sapiens), sequence (O75469 whole entry, looked up): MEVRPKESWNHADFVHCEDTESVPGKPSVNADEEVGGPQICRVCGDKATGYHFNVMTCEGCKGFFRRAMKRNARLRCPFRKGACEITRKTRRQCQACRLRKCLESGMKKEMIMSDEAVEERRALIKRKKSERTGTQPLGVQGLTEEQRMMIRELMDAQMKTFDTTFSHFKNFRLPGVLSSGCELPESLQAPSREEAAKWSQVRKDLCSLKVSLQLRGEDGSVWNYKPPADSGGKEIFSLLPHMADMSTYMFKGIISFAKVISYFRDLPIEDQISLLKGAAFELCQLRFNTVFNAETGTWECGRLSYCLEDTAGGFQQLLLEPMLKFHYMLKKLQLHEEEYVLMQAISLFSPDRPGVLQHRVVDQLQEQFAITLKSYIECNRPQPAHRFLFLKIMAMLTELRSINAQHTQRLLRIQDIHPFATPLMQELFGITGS
Cytochrome P450 2C19 (Homo sapiens), sequence (P33261 whole entry, looked up): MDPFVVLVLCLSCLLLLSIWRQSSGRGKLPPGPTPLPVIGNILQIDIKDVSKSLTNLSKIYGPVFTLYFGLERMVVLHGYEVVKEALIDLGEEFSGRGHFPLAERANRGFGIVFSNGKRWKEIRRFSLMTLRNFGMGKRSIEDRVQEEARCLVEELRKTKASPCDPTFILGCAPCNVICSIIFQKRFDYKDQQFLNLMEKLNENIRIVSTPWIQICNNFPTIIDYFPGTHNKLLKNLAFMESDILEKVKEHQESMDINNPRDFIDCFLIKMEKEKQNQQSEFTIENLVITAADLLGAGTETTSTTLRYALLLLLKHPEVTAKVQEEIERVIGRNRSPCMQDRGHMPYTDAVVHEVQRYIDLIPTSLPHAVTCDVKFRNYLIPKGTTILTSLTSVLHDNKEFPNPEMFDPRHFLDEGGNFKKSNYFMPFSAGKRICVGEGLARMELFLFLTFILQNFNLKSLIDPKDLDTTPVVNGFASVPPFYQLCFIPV
Nuclear receptor subfamily 1 group I member 2 (Rattus norvegicus), sequence (Q9R1A7 whole entry, looked up): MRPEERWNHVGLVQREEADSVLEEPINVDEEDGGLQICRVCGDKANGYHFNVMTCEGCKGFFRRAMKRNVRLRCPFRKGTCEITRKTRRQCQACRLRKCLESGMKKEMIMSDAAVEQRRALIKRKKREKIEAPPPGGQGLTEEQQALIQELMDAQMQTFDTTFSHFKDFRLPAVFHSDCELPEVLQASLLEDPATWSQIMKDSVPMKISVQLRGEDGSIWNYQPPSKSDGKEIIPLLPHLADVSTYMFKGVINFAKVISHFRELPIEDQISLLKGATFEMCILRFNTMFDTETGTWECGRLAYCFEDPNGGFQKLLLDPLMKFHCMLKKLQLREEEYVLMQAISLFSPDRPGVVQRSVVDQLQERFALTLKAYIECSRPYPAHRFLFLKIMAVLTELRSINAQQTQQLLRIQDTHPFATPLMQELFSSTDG

On to `C=C(C)C(=O)OCCOP(=O)(O)OCCOC(=O)C(=C)C`, for which the Potency result in [1], in test [2], in test [3], in test [4], in [9] and in [10] was “inactive” in each case. The Potency entry in [11], in test [13], in [14], in [15] and in test [16] was “inactive” throughout. The compound was classed as inactive in test [5], in [6], in test [7], in test [8] and in test [12].
`COc1ccc(S(=O)(=O)N2c3ccc(Cl)cc3[C@@](O)(c3ccccc3Cl)[C@H]2C(=O)N2CCC[C@@H]2C(N)=O)cc1OC`: the Potency result in [1], in test [2], in test [3], in test [4], in test [9] and in test [11] was “inactive” in each case. Moreover, the Potency result in test [13], in test [18], in test [15] and in test [16] was “inactive” throughout. The call in [5], in test [6], in [7], in test [8] and in test [12] was inactive. Also, in [17], the max activation is 11.3%. The Potency in test [19] was 14.1 µM (active).
For `COc1cc2c(cc1OC)[C@@H]1CC(=O)[C@@H](CC(C)C)CN1CC2`, the Potency result in test [1], in test [2], in test [3], in test [4], in test [9] and in test [13] was “inactive” throughout. Further, the call in test [5], in test [6], in test [7], in test [8] and in [12] was inactive. Besides, the figures for the Potency in test [15] and in test [16] were 12.3 µM (active) and 7.76 µM (active), respectively.
As for `C[Si](C)=O`, the figures for the activation in test [1], in [7] and in test [14] were 1.46% [at 8.39 µM], -0.731% [at 6.97 µM] and 16.2% [at 8.39 µM], respectively. In addition, the activity change, negative = inhibition is 12.9% [at 8.39 µM] in [2], -1.51% [at 10.5 µM] in [15] and -11.8% [at 10.5 µM] in test [16]. Further, the activity change, negative = cytotoxicity in test [3] is 4.63% [at 8.39 µM]; in test [4], 7.66% [at 8.39 µM]; in test [6], 3.98% [at 6.97 µM]; in [9] it was 7.41% [at 8.39 µM]; in test [11], 1.4% [at 8.39 µM]; in test [13], 6.01% [at 8.39 µM]. For the same compound, in test [5], the viability change, negative = cytotoxic is 0.719% [at 6.97 µM]. For the same compound, the caspase activation in [10] is 0.773% [at 8.39 µM]. In addition, the caspase-3/7 activation in test [12] is 0.203% [at 8.39 µM].
With `CN(C)C(=O)CNC(=O)Cc1ccccc1`, the Potency result in [1], in [2], in test [3], in [4], in [9] and in [10] was “inactive” throughout. Besides, the Potency entry in [11], in [13], in test [15] and in [16] was “inactive” throughout. The call in [5], in test [6], in [7] and in [12] was inactive.
`Cc1ccccc1OCC(O)CO` (stereo not drawn): the Potency entry in [1], in test [2], in [3], in test [4], in test [9] and in [10] was “inactive” in each case. The Potency entry in test [11] and in test [13] was “inactive” throughout. Also, the call in test [5], in [6], in [7] and in test [12] was inactive. Moreover, the max activation in [17] was -0.0648%.
Turning to `CCCCNC1CC(C)(C)NC(C)(C)C1`, the Potency entry in [1], in test [2], in [3], in [4], in test [9] and in test [10] was “inactive” each time. Besides, the Potency entry in test [13], in test [14] and in [16] was “inactive” each time. The compound was classed as inactive in test [5], in [6], in test [20], in test [8] and in test [12]. Besides, in test [15], the Potency is 28.3 µM (active).
